Source: ChEMBL document CHEMBL3988442, “University of Dundee, Small-Polar-MMV Screening Library” (2021)

These compounds were tested against AMP-activated protein kinase, AMPK (Homo sapiens) (UniProt P54646+O43741+P54619+Q9UGJ0+Q9Y478+Q13131+Q9UGI9) (assay: AMP-dependent Kinase enzyme assay. An in vitro enzyme assay that detects ADP turnover that is directly proportional to AMPK activity. This uses naive AMPK that is activated during the assay with MK-8722). Details: 30 µM.
Format: functional
Set-up: scale not given: direction of the effect not stated beside the values

Row | SMILES | Percent Effect [%]
1 | CC(C)(C)NC(=O)CNc1ncccn1 | 91.2
2 | CCN(C(=O)CN1CCCC1c1c(C)nn(C)c1OC)C1CC1 (stereo not given) | 3.98
3 | CCn1nc(C)cc1C(=O)N1C[C@@H](CN(C)C)[C@@H](CO)C1 | 0.455
4 | Cc1cc(C)nc(NC2CC(=O)N(C)C2)n1 (stereo not given) | -3.57
5 | O=C(NCc1ccnc(OCC2CC2)c1)C1Cc2ccccc2O1 (stereo not given) | -4.29
6 | CN(CCn1cncc1-c1cnc(N2CCOCC2)nc1)C1CCCC1 | 12.2
7 | CC(=O)N1CC(c2ccnc(Nc3nccs3)n2)C1 | 1.83
8 | Cc1ccc(CNC(C)(C)c2noc(C(C)(C)C)n2)o1 | 0.8
9 | NC(=O)CCn1ccc(NCc2cc(F)ccc2Br)n1 | -0.0146
10 | NC(=O)c1cc(C2CCCN(CCc3ccc4c(c3)CCO4)C2)n[nH]1 (stereo not given) | 3.33
11 | Cc1ccccc1[C@@H]1CN(CCOCCO)C[C@H]1C(=O)O | -1.24
12 | O=C(NCc1ccc(N2CCSCC2)cc1)NCc1cc[nH]n1 | -0.457
13 | Cc1ccc(OCc2occc2C(=O)N2CCOC(C(=O)O)C2)cc1 (stereo not given) | 2.93
14 | CCn1cnnc1CCNS(=O)(=O)N1CCCC1c1ccco1 (stereo not given) | -10.7
15 | CCCOc1cc(CNC(=O)Nc2ccc(C)cc2)ccn1 | 1.3
16 | CCc1ncc2c(n1)CN(Cc1nc(-c3ccco3)oc1C)CC2 | -22.8
17 | CC(C)(C)C(=O)N1CCCC1(C(=O)N1CCCC1)c1cnccn1 (stereo not given) | -4.87
18 | O=C(Nc1ccccc1F)NC1(CO)CCOCC1 | -1.57
19 | NC(=O)C1Cc2ccccc2CN1CCC(=O)N1CCc2ccccc21 (stereo not given) | -3.92
20 | Cc1nn(C)cc1C(=O)N1CCCn2nc(CN3CC[C@H](F)C3)cc2C1 | 2.32

Row | SMILES | Percent Effect [%]
21 | O=C(c1ccccc1F)N1CCCC1Cn1c(=O)oc2ccccc21 (stereo not given) | 10.9
22 | Cc1n[nH]c(C)c1CCc1ccc(S(C)(=O)=O)cc1 | 0.986
23 | O=C(NC1CCN(c2ccccc2OC(F)F)C1)c1cccnc1 (stereo not given) | -0.669
24 | CC(C)(C)c1cc(CNC(=O)c2cc(COc3ccccc3)[nH]n2)[nH]n1 | 17.9
25 | CSc1ccc(C(=O)C2CCCN(C(=O)CCCn3cncn3)C2)cc1 (stereo not given) | 9.79
26 | N#Cc1c(N)nc2c(c1C1CCOC1)CCc1cc(O)ccc1-2 (stereo not given) | 32
27 | Cc1nnc(-c2cccc(C#N)c2)n1C1CCN(C(C)C)C1=O (stereo not given) | 7.44
28 | CS(=O)(=O)N1CCN(c2cc(N3CCCC3CO)ncn2)CC1 (stereo not given) | -5.51
29 | CN1CC(c2ccccc2)CC2(CCN(Cc3ncc[nH]3)CC2)C1 (stereo not given) | -6.61
30 | CCc1oc(C(=O)NC(C)Cc2cnccn2)cc1CN1CCCC1 (stereo not given) | 0.442
31 | CCN(CC)S(=O)(=O)CC(=O)Nc1ccsc1 | 2.3
32 | Cc1noc(C)c1CCc1nc(C2CCOC2)no1 (stereo not given) | -7.75
33 | O=C(Nc1ccccc1OCCc1ccccn1)N1CC[C@@H](O)C1 | 8.55
34 | CC(C)c1nccn1CC1CCCN1Cc1nc2ccccc2n1C (stereo not given) | 4.02
35 | CC(C(=O)N1CCC(c2[nH]ncc2-c2ccccc2)CC1)n1cncn1 (stereo not given) | -1.59
36 | COC(=O)c1ccc(NC(=O)CCc2ccco2)cc1 | 20.9
37 | CC(C)Oc1cccc(CN(C)C(=O)Nc2cccn(C)c2=O)c1 | -63
38 | Fc1ccccc1OC1CCN(CCn2cc3ccccc3n2)CC1 | 6.19
39 | O=C1NCCN(C(=O)CN2CCOC2=O)C1c1cccc(F)c1 (stereo not given) | -8.21
40 | O=c1cc(N2CCCC2)cnn1Cc1noc(C2CCCO2)n1 (stereo not given) | -1.31
